{"source": "PubChem BioAssay AID602477", "about": "(National Center for Advancing Translational Sciences (NCATS), 2012)", "note": "Records with an inconclusive call do not appear. Active and inactive are the calls of the source. The call rests on the fitted dose curve; in most records, active means well fitted activation curve with a large enough effect; inconclusive means small, poorly fitted or top-dose-only effect; inactive means no such curve, though single readings can be large or run the other way."}
{"assay": "FLuc inhibitory activity for the follow-up compounds in a cell-based assay to assess the activity of miR-21", "settings": "HeLa miR-21-FLuc reporter, luciferase luminescence, 48 h; series mostly up to 38.3 µM", "from_the_text": "NCGC Assay Overview: Firefly (Photinus pyralis) luciferase is one of the most commonly used transcriptional reporters. It is considered one of the more dynamically responsive reporters - that is, responsive to changes in reporter transcription - as it requires no post-translational modifications and is enzymatically active directly after protein synthesis (Wood, 1998). With no endogenous expression in mammalian cells and without the requirement of external excitation, it offers very little background signal, thus generally providing excellent signal to background for most assays. Previous profiling work to determine the prevalence of compounds that affect FLuc enzymatic activity (PubChem AID 411) identified that ~3% of the MLSMR library (then at ~72K) inhibited FLuc (Auld et al., 2008). […] Of the compounds identified in this profile that inhibited FLuc, 151 compounds were selected for further analysis, in an effort to better understand their mode of inhibiting FLuc. The assay described here was to determine the activity of the compounds in a cell-based firefly luciferase reporter gene assay originally designed to identify antagonists of miR-21. Compounds that inhibit miR-21 or compounds that stabilize FLuc intracellularly are identified as active compounds in the assay.\nNCGC Assay Protocol Summary: Reagents: In-house detection reagent: 300mM Tris-HCl, 300mM Trizma base, 300mM MgCl, 1% Triton-X100, 5mM DTT, 500uM Coenzyme A trilithium salt (Sigma #C3019),450uM ATP (Sigma #A7699), 1mM D-luciferin sodium salt monohydrate (Biosynth #L8240) HeLa cells stably expressing firefly luciferase (FLuc) under the control of a CMV promoter (upstream) and a miR-21 binding sequence directly downstream of the gene. These cells endogenously express miR-21. Control compounds used were two known firefly luciferase inhibitors (3-(5-(3-chlorophenyl)-1,2,4-oxadiazol-3-yl)benzoic acid and 5-(2-fluorophenyl)-3-phenyl-1,2,4-oxadiazole), and DMSO. Assay Summary: 6uL of HeLa miR-21-FLuc cells in assay buffer (DMEM, Invitrogen #21063-029; 10% FBS, HyClone #SH30071.03) were dispensed at 2000cells/well (3.3 x 10^5 cells/mL) into Greiner solid-white TC-treated 1536-well plates using a Multidrop Combi (Thermo Fisher Scientific). Plates were incubated for one hour at 37 degree Celsius, 95% humidity, 5% CO2. These assay plates were then treated with 23nL of compound or DMSO using a Kalypsys pin tool, which allows for delivery of a 12-point titration of each compound to the assay plate, with a final compound concentration ranging from approximately ~38uM to 0.2nM. Assay plates were then incubated for 48 hours. After incubation, plates were allowed to come to RT for one hour prior to delivery of 3uL of 3X luciferase detection reagent. After a 15 minute incubation to allow for cell lysis, luciferase activity was measured using a ViewLux CCD imager (PerkinElmer), with an average exposure time of 2-12 seconds."}
{"smiles": "COc1ccc2nc(NC(=O)Cc3cccs3)sc2c1", "Potency": "2.83 µM (active)"}
{"smiles": "c1ccc2sc(-c3ccc4c(c3)OCO4)nc2c1", "Potency": "0.225 µM (active)"}
{"smiles": "COc1cc(OC)cc(-c2nc3ccccc3s2)c1", "Potency": "3.56 µM (active)"}
{"smiles": "COc1ccc2nc(NC(=O)CCc3nc(-c4ccccc4F)no3)sc2c1", "Potency": "2.52 µM (active)"}
{"smiles": "COc1ccc(C(=O)Nc2ccccc2C(=O)N/N=C/c2ccc(O)c(OC)c2)cc1", "Potency": "inactive"}
{"smiles": "O=C(Nc1ccccc1C(=O)O)c1ccc(NC(=O)C2CCCO2)cc1", "note": "(stereo not drawn)", "Potency": "inactive"}
{"smiles": "COc1ccc(CC(=O)Nc2ccc(-c3nc4ccccc4s3)c(C)c2)cc1", "Potency": "14.2 µM (active)"}
{"smiles": "COc1ccc(C(=O)Nc2ccccc2C(=O)Nc2ccc(C(=O)O)cc2)cc1", "Potency": "8.95 µM (active)"}
{"smiles": "O=C(O)c1cccc(NC(=O)c2cccc(S(=O)(=O)N3CCc4ccccc4C3)c2)c1", "Potency": "inactive"}
{"smiles": "O=C(Nc1cccc(-c2nc3ccccc3s2)c1)c1cc(-n2cnnc2)ccc1Cl", "Potency": "4.49 µM (active)"}
{"smiles": "C/C(=N\\NC(=O)c1ccccc1NC(=O)c1ccc(Cl)cc1)c1ccncc1", "Potency": "0.0449 µM (active)"}
{"smiles": "O=S(=O)(c1ccc(-c2nc3ccccc3s2)cc1)N1CCCC1", "Potency": "2 µM (active)"}
{"smiles": "COc1ccc(C(=O)Nc2nc3ccc(OC)cc3s2)cc1", "Potency": "2.83 µM (active)"}
{"smiles": "NC(=O)Cc1ccc2sc(-c3ccccc3)nc2c1", "Potency": "1.26 µM (active)"}
{"smiles": "CN(C)c1cccc(C(=O)Nc2ccc(-c3nc4ccccc4s3)cc2)c1", "Potency": "0.503 µM (active)"}
{"smiles": "COc1ccc(-c2nc3ccccc3s2)cc1NC(=O)c1ccc(F)cc1", "Potency": "12.6 µM (active)"}
{"smiles": "O=C(Nc1ccc(Cl)cc1-c1nc2ccccc2s1)c1ccco1", "Potency": "20 µM (active)"}
{"smiles": "Cc1c(C)c2ccc(OCC(=O)Nc3ccccn3)c(C)c2oc1=O", "Potency": "0.0056 µM (active)"}
{"smiles": "O=C(Cc1ccccc1)Nc1ccc(C(=O)Nc2ccccc2C(=O)O)cc1", "Potency": "inactive"}
{"smiles": "COc1ccc(CC(=O)Nc2cccc(C(=O)Nc3ccccc3C(=O)O)c2)cc1OC", "Potency": "5.04 µM (active)"}
{"smiles": "O=C(Nc1cccc(-c2nc3ccccc3s2)c1)C1=COCCO1", "Potency": "12.6 µM (active)"}
{"smiles": "COc1ccc2nc(NC(=O)CCc3ccc(OC)c(OC)c3)sc2c1", "Potency": "12.6 µM (active)"}
{"smiles": "CCOc1ccc2nc(NC(=O)c3ccccn3)sc2c1", "Potency": "0.0565 µM (active)"}
{"smiles": "COc1ccc2nc(NC(=O)c3ccc4ncsc4c3)sc2c1", "Potency": "2.83 µM (active)"}
{"smiles": "O=C(Nc1ccccc1C(=O)O)c1ccccc1", "Potency": "25.2 µM (active)"}
{"smiles": "CCc1noc(C)c1C(=O)Nc1nc2ccc(OC)cc2s1", "Potency": "12.6 µM (active)"}
{"smiles": "COc1ccc(C(=O)Nc2ccccc2C(=O)Nc2ccccc2C(=O)O)cc1", "Potency": "8.95 µM (active)"}
{"smiles": "O=C(Nc1ccccc1C(=O)O)c1ccc(Cl)c(S(=O)(=O)N2CCOCC2)c1", "Potency": "12.6 µM (active)"}
{"smiles": "Oc1ccc(-c2nc3ccccc3s2)c(O)c1", "Potency": "11.3 µM (active)"}
{"smiles": "CCOc1ccc2nc(NC(=O)c3ccoc3C)sc2c1", "Potency": "0.1 µM (active)"}
{"smiles": "COc1ccc2nc(NC(=O)c3ccc([N+](=O)[O-])o3)sc2c1", "Potency": "4.49 µM (active)"}
{"smiles": "Nc1ccc(-c2nc3ccc(N)cc3s2)cc1", "Potency": "0.283 µM (active)"}
{"smiles": "Cc1ccc(C(=O)Nc2cccc(C(=O)O)c2)cc1S(=O)(=O)N1CCOCC1", "Potency": "12.6 µM (active)"}
{"smiles": "Cc1ccc2sc(-c3ccc(N)cc3)nc2c1", "Potency": "0.0504 µM (active)"}
{"smiles": "O=C(Nc1ccccc1C(=O)O)c1cccc(S(=O)(=O)Nc2ccc(Br)cc2)c1", "Potency": "inactive"}
{"smiles": "COc1ccc2nc(NC(=O)c3ccc(NS(=O)(=O)c4cccs4)cc3)sc2c1", "Potency": "8.95 µM (active)"}
{"smiles": "COc1ccc2nc(NC(=O)c3nc(S(=O)(=O)Cc4ccc(C)cc4)ncc3Cl)sc2c1", "Potency": "2.52 µM (active)"}
{"smiles": "Nc1ccc2nc(-c3ccccc3)sc2c1", "Potency": "0.0634 µM (active)"}
